Records with an inconclusive call do not appear. Entries that show only a call come without a potency. Calls of active or inactive are those of the source. Calls come from the whole dose curve; as a rule, active = well fitted inhibition curve with a large enough effect; inconclusive = small, poorly fitted or top-dose-only effect; inactive = flat fitted curve, though single readings scatter.
target: Calcium and integrin-binding protein 1 (Homo sapiens) (UniProt Q99828); assay: Primary qHTS for Identification of Calcium Integrin Binding Protein 1 (CIB1) Competitor (AID 1508620); conditions: CIB1-GST / FITC-alphaIIb peptide fluorescence polarization; series mostly up to 114 µM;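 note: GST tagged CIB1 binding a fluorescein labelled alphaIIb integrin peptide tracer; top concentration of the series differs between compounds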
In short: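 CIB1-GST (1 uM final) and compound incubated 15 min at room temperature before adding FITC-alphaIIb peptide tracer (100 nM final). Competition for binding read by fluorescence polarization (ex 480, em 540) after another 15 min at room temperature.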

Sequence of Calcium and integrin-binding protein 1 (Homo sapiens) (Q99828 whole entry, looked up): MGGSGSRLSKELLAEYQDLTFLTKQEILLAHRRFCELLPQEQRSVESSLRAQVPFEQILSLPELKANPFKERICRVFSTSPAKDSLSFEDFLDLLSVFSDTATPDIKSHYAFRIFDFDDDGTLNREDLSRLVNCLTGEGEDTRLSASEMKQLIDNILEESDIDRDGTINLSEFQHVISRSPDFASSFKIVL

| Compound | Potency |
| --- | --- |
| Cc1ccc(OCCn2c(CCNC(=O)c3cccc4ccccc34)nc3ccccc32)cc1 | inactive |
| O=C1Cc2cc(S(=O)(=O)N3CCN(c4ccc([N+](=O)[O-])cc4)CC3)ccc2N1 | inactive |
| FC(F)(F)c1ccccc1-c1nc(NCc2ccc(C3CCCCC3)cc2)c2ccccc2n1 | inactive |
| CC(C)(C)OC(=O)N1CCN(c2ccc(NCc3cnc(-c4ccc(C#N)cc4)o3)cc2)CC1 | inactive |
| Cn1ccc2cc(-c3ccc4ncnc(NCc5cccnc5)c4c3)ccc21 | inactive |
| CC(C)c1ccccc1-c1ncc(F)c(NCC2CCN(c3cnccn3)C2)n1 (stereo not given) | inactive |
| Cc1ccc(-c2ccc(=O)n(CC(=O)NCCc3ccc(O)cc3)n2)cc1 | inactive |
| CCOC(=O)CCCC(=O)Nc1ncnc2c1C(c1ccccc1)c1c(ccc3ccccc13)O2 (stereo not given) | inactive |
| CCn1cnc2c(NCc3cccnc3)nc(C#N)nc21 | inactive |
| Cc1cc(NS(=O)(=O)c2ccc(NC(=O)Cc3ccc(Cl)cc3)cc2)no1 | inactive |
| O=C(O)c1c(-c2ccccc2)no[n+]1[O-] | inactive |
| Cc1cc(C)nc(NC(=S)N2CCN(c3cnc4nccn4c3)CC2)c1 | inactive |
| Cc1cnccc1-c1nc(Nc2ccc(F)c(F)c2)c2ccccc2n1 | inactive |
| COc1ccc(C2Nc3ccccc3C(=O)N2Cc2ccco2)cc1COc1ccc(NC(C)=O)cc1 (stereo not given) | inactive |
| CC(C)(C)OC(=O)Cc1nnc(C(C(=O)OCc2ccccc2)c2ccccc2)o1 (stereo not given) | inactive |
| NC(=O)c1ccccc1-c1noc(-c2ccccc2F)n1 | inactive |
| CCOc1ccccc1-c1nnc2n1N=C(c1cccc(OC)c1)CS2 | inactive |
| COc1cccc(C2c3c(ncn(-c4ccccc4Br)c3=N)Oc3ccc4ccccc4c32)c1 (stereo not given) | inactive |
| Clc1ccc(CSc2nc3ncc(Br)cc3[nH]2)cc1 | inactive |
| O=C(c1ccccc1O)N(Cc1ccco1)Cc1cccs1 | inactive |

| Compound | Potency |
| --- | --- |
| COc1ccc(C(=O)N(Cc2ccco2)Cc2ccco2)c(O)c1 | inactive |
| Cc1ccc2nc3sc(C(=O)NCCc4cccnc4)cc3cc2c1 | inactive |
| CC(=O)N1c2ccc(S(=O)(=O)Nc3ccc(C)c(C)c3)cc2CC1C (stereo not given) | inactive |
| COc1cccc(CNc2ccc(S(=O)(=O)Nc3nccs3)cc2)c1O | inactive |
| CN(C)c1ccc(-c2csc(N3CCC(C(N)=O)CC3)n2)cc1 | inactive |
| CC(C)c1cc2c(s1)c1cnn(Cc3ccccc3F)c(=O)c1n2C | inactive |
| CC(Nc1nc(-c2ccccc2C(F)(F)F)nc2ccccc12)c1ccc(-c2cccc(C(F)(F)F)c2)cc1 (stereo not given) | inactive |
| Cc1ccc(NS(=O)(=O)c2ccc3c(c2)NC(=O)CO3)cc1C | inactive |
| CCCCN(C)C(=O)Cn1nc(-c2ccc(Cl)cc2)ccc1=O | inactive |
| Cc1cc(C)nc(NC(=S)N2CCN(c3ccc(NS(C)(=O)=O)nn3)CC2)c1 | inactive |
| Cc1ccc(-c2ccc(=O)n(CC(=O)NCCC3CC3)n2)cc1 | inactive |
| COc1cc(NC(=O)C(OC(=O)CNC(=O)c2ccccc2)c2ccccc2)c(OC)cc1Cl (stereo not given) | inactive |
| Cc1cc(NS(=O)(=O)c2ccc3c(c2)CCC(=O)N3)ccc1Cl | inactive |
| Cc1cccc(-n2cnc3cc(C(=O)NC(C)(C)C)ccc32)c1 | inactive |
| CC(C)c1ccccc1SC1=NS(=O)(=O)c2ccccc21 | inactive |
| Cc1cc(NS(=O)(=O)c2ccc(NC(=O)Cc3ccc4ccccc4c3)cc2)no1 | inactive |
| COc1ccc(OC)c(C2=Nn3c(nnc3-c3ccccc3C)SC2)c1 | inactive |
| O=C(CNC(=O)c1ccc2n[nH]nc2c1)OC(C(=O)Nc1cc(C(F)(F)F)ccc1Cl)c1ccccc1 (stereo not given) | inactive |
| O=C1CCCC2=C1C1(CCCC1)N=C(Nc1nc3cc(Br)ccc3o1)N2 | inactive |
| CC(=O)N(C(C)=O)n1c(C)nc2sc3c(c2c1=O)CCNC3 | inactive |
